The values that follow come from PubChem BioAssay (EPA / NIEHS).

Active and inactive are the calls of the source. Rule for the calls: active = hit-call score of the fitted dose curve at least 0.9, where 1 is the maximum; inactive = score below 0.9.

Test [1] in a line: CEETOX_H295R_PROG: CeeTox H295R High-throughput Steroidogenesis Assay for Progesterone (PROG) (AID 2283442).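 For AC50: human H295R adrenal cells primed with 10 µM forskolin before dosing.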 The conditions noted are these: actives raise or lower the signal. In outline:
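Progesterone read-out: HPLC-MS/MS on MTBE extracts of conditioned medium after 48 h chemical exposure of forskolin-primed (10 uM, 48 h) H295R cells. Gain or loss of signal was fitted relative to DMSO baseline.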

Read-out in test [2]: Fatty acid synthase (Homo sapiens) (UniProt P49327)
The experiment in a line: LTEA_HepaRG_FASN: Life Technologies and Expression Analysis (LTEA) Assay for Fatty Acid Synthase (FASN) using HepaRG (AID 2283448). The following applies: mRNA level, 48 h; actives raise or lower the signal. Summed up:
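Differentiated HepaRG cells in serum-free induction medium exposed 48 h in duplicate to eight half-log concentrations, top 100 uM, 0.5% DMSO. FASN mRNA by qRT-PCR normalised to ACTB, GAPDH, POLR2A; bidirectional fit versus DMSO.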

Read-out in test [3]: Cyclin D2 (CCND2), CCND2 (gene 894)
Nature of the test: LTEA_HepaRG_CCND2: Life Technologies and Expression Analysis (LTEA) Assay for Cyclin D2 (CCND2) using HepaRG (AID 2283449).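 Note: CCND2 transcript measured by TaqMan qRT-PCR and normalised to three housekeeping genes.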 The conditions noted are these: mRNA level, 48 h; actives raise or lower the signal. In outline: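 Chemicals in 0.5% DMSO, eight half-log concentrations from 100 uM top, were applied in duplicate for 48 h to human HepaRG cells in serum-free induction medium. CCND2 mRNA by TaqMan qRT-PCR, normalised to ACTB/GAPDH/POLR2A; bidirectional fit versus DMSO.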

Read-out in test [4]: Cyclin D1 (CCND1), CCND1 (gene 595)
Nature of the test: LTEA_HepaRG_CCND1: Life Technologies and Expression Analysis (LTEA) Assay for Cyclin D1 (CCND1) using HepaRG (AID 2283451).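 For AC50: TaqMan qRT-PCR transcript level normalised to ACTB GAPDH and POLR2A housekeeping genes.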 The conditions noted are these: mRNA level, 48 h; actives raise or lower the signal. In outline: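 qRT-PCR (Fluidigm 96.96 array) read-out of transcript level, housekeeping-normalized (ACTB/GAPDH/POLR2A). HepaRG cells, 48 h chemical exposure, 8-point half-log series from 100 uM, 0.5% DMSO vehicle; gain or loss relative to DMSO baseline.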

Read-out in test [5]: flavin-containing dimethylaniline monooxygenases 3 (FMO3), FMO3 (gene 2328)
The experiment in a line: LTEA_HepaRG_FMO3: Life Technologies and Expression Analysis (LTEA) Assay for flavin-containing dimethylaniline monooxygenases 3 (FMO3) using HepaRG (AID 2283453). The following applies: mRNA level, 48 h; actives raise or lower the signal. Summed up: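 Differentiated HepaRG cells in serum-free induction medium, exposed 48 h in duplicate to 8 half-log concentrations up to 100 uM in 0.5% DMSO. FMO3 mRNA by qRT-PCR, normalized to ACTB, GAPDH, POLR2A; bidirectional fit vs DMSO.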

Read-out in test [6]: Cytochrome P450 (CYP1A1), CYP1A1 (gene 1543)
Nature of the test: LTEA_HepaRG_CYP1A1: Life Technologies and Expression Analysis (LTEA) Assay for Cytochrome P450 (CYP1A1) using HepaRG (AID 2283454). The conditions noted are these: mRNA level, 48 h; actives raise or lower the signal. Summed up:
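qRT-PCR read-out: CYP1A1 transcript normalized to three housekeeping genes, fitted bidirectionally against 0.5% DMSO vehicle baseline. Human HepaRG cells, 48 h chemical exposure, 8-point half-log series topping at 100 uM.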

Read-out in test [7]: CFLAR gene, CFLAR (gene 8837)
Nature of the test: LTEA_HepaRG_CFLAR: Life Technologies and Expression Analysis (LTEA) Assay for CFLAR gene using HepaRG (AID 2283455). The conditions noted are these: mRNA level, 48 h; actives raise or lower the signal. Summed up:
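Differentiated HepaRG cells in serum-free induction medium were exposed 48 h in duplicate to eight half-log concentrations up to 100 uM in 0.5% DMSO; mRNA measured by TaqMan qRT-PCR, normalized to ACTB, GAPDH, POLR2A; bidirectional fitting versus DMSO.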

Read-out in test [8]: Forkhead box O1 (FOXO1), FOXO1 (gene 2308)
Nature of the test: LTEA_HepaRG_FOXO1: Life Technologies and Expression Analysis (LTEA) Assay for Forkhead box O1 (FOXO1) using HepaRG (AID 2283456). The following applies: mRNA level, 48 h; actives raise or lower the signal. In outline: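 Differentiated HepaRG cells, in serum-free induction medium with 0.5% DMSO, exposed 48 h in duplicate to 8-point half-log series from 100 uM. FOXO1 mRNA measured by TaqMan qRT-PCR, normalized to ACTB, GAPDH, POLR2A; bidirectional fit versus DMSO.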

Read-out in test [9]: growth arrest and DNA damage 45 (GADD45A), GADD45A (gene 1647)
The experiment in a line: LTEA_HepaRG_GADD45A: Life Technologies and Expression Analysis (LTEA) Assay for growth arrest and DNA damage 45 (GADD45A) using HepaRG (AID 2283458). The conditions noted are these: mRNA level, 48 h; actives raise or lower the signal. In outline: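 Differentiated HepaRG cells exposed 48 h in serum-free induction medium to 8 concentrations, top 100 uM in half-log steps, 0.5% DMSO. GADD45A mRNA quantified by qRT-PCR, normalized to ACTB, GAPDH and POLR2A; bidirectional fit versus DMSO.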

Read-out in test [10]: Forkhead box O3 (FOXO3), FOXO3 (gene 2309)
Nature of the test: LTEA_HepaRG_FOXO3: Life Technologies and Expression Analysis (LTEA) Assay for Forkhead box O3 (FOXO3) using HepaRG (AID 2283459). The conditions noted are these: mRNA level, 48 h; actives raise or lower the signal. Summed up:
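Differentiated human HepaRG cells, 48 h post-plating, exposed in duplicate for 48 h in serum-free induction medium; 8-point half-log series from 100 uM in 0.5% DMSO. FOXO3 mRNA by TaqMan qRT-PCR, normalized to ACTB/GAPDH/POLR2A; bidirectional fit versus DMSO.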

Test [11] in a line: CEETOX_H295R_CORTIC: CeeTox H295R High-throughput Steroidogenesis Assay for Corticosterone (CORTIC) (AID 2283437).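 Note: corticosterone secreted into medium quantified by mass spectrometry.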 The conditions noted are these: actives raise or lower the signal. Summed up: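 H295R adrenal cells prestimulated 48 hours with 10 uM forskolin, then exposed 48 hours to chemical in 0.1% DMSO. Corticosterone in medium measured by HPLC-MS/MS after MTBE extraction; MTT viability in the same wells; bidirectional fit versus DMSO.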

The nature of test [12]: CEETOX_H295R_CORTISOL: CeeTox H295R High-throughput Steroidogenesis Assay for Cortisol (AID 2283438).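 Note: cortisol secreted into medium quantified by LC-MS/MS.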 The following applies: actives raise or lower the signal. In outline: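 Forskolin-primed H295R cells (10 uM, 48 h) treated 48 h with test chemical in 0.1% DMSO. Cortisol in medium quantified by MTBE extraction and HPLC-MS/MS; bidirectional fit vs DMSO, MTT viability in same wells.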

The nature of test [13]: CEETOX_H295R_DOC: CeeTox H295R High-throughput Steroidogenesis Assay for DOC (AID 2283439). The following applies: actives raise or lower the signal. In outline: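 H295R cells prestimulated 48 h with 10 uM forskolin, then exposed 48 h to test chemical (0.1% DMSO final). Medium 11-deoxycorticosterone measured by HPLC-MS/MS after MTBE extraction; bidirectional fit vs DMSO, viability checked by MTT in same wells.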

Read-out in test [14]: Cyclin Dependent Kinase Inhibitor 1A (CDKN1A), CDKN1A (gene 1026)
The experiment in a line: LTEA_HepaRG_CDKN1A: Life Technologies and Expression Analysis (LTEA) Assay for Cyclin Dependent Kinase Inhibitor 1A (CDKN1A) using HepaRG (AID 2283450). The following applies: mRNA level, 48 h; actives raise or lower the signal. In outline:
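HepaRG, 48 h dosing, 8-pt half-log series from 100 uM top, 0.5% DMSO vehicle, duplicates. Readout: TaqMan qRT-PCR of CDKN1A transcript, housekeeping-normalized (ACTB, GAPDH, POLR2A). Up/down curve fit relative to DMSO.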

Read-out in test [15]: catalase (CAT), CAT (gene 847)
Nature of the test: LTEA_HepaRG_CAT: Life Technologies and Expression Analysis (LTEA) Assay for catalase (CAT) using HepaRG (AID 2283452). The conditions noted are these: mRNA level, 48 h; actives raise or lower the signal. Summed up:
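HepaRG cells in serum-free induction medium, 0.5% DMSO vehicle, exposed 48 h in duplicate over 8 half-log concentrations from 100 uM. CAT mRNA measured by qRT-PCR, normalized to ACTB, GAPDH, POLR2A; bidirectional fit versus DMSO.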

The nature of test [16]: CEETOX_H295R_ESTRADIOL: CeeTox H295R High-throughput Steroidogenesis Assay for Estradiol (AID 2283440).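 Note: estradiol secreted into medium quantified by LC-MS/MS after dansyl derivatisation.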 The following applies: actives raise or lower the signal. Summed up:
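H295R, 48 h forskolin (10 uM) prestim → 48 h compound, 0.1% DMSO final. Estradiol in medium: MTBE extraction, dansyl chloride derivatization, LC-MS/MS. Fit bidirectional vs DMSO baseline; MTT viability in same wells.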

Test [17] in a line: CEETOX_H295R_ESTRONE: CeeTox H295R High-throughput Steroidogenesis Assay for Estrone (AID 2283441).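 For AC50: human adrenal H295R cells prestimulated with forskolin for two days.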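 Note: estrone secreted into medium measured by LC-MS/MS after dansyl derivatization.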 The conditions noted are these: actives raise or lower the signal. Summed up: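 H295R cells prestimulated 48 h with 10 uM forskolin, then exposed 48 h to chemicals in 0.1% DMSO final; estrone in medium extracted with MTBE, dansyl-derivatized, quantified by HPLC-MS/MS; bidirectional fitting versus DMSO, viability by MTT.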

Read-out in test [18]: Tumor necrosis factor receptor superfamily member 6 (Homo sapiens) (UniProt P25445)
Nature of the test: LTEA_HepaRG_FAS: Life Technologies and Expression Analysis (LTEA) Assay for Fas cell surface death receptor (FAS) using HepaRG (AID 2283447). The conditions noted are these: mRNA level, 48 h; actives raise or lower the signal. In outline:
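Differentiated HepaRG cells in serum-free induction medium were exposed 48 h to 8 half-log concentrations up to 100 uM in 0.5% DMSO, in duplicate. FAS mRNA was measured by qRT-PCR normalised to ACTB, GAPDH and POLR2A; bidirectional fit versus DMSO.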

Chain of Fatty acid synthase (Homo sapiens) (P49327 whole entry, looked up): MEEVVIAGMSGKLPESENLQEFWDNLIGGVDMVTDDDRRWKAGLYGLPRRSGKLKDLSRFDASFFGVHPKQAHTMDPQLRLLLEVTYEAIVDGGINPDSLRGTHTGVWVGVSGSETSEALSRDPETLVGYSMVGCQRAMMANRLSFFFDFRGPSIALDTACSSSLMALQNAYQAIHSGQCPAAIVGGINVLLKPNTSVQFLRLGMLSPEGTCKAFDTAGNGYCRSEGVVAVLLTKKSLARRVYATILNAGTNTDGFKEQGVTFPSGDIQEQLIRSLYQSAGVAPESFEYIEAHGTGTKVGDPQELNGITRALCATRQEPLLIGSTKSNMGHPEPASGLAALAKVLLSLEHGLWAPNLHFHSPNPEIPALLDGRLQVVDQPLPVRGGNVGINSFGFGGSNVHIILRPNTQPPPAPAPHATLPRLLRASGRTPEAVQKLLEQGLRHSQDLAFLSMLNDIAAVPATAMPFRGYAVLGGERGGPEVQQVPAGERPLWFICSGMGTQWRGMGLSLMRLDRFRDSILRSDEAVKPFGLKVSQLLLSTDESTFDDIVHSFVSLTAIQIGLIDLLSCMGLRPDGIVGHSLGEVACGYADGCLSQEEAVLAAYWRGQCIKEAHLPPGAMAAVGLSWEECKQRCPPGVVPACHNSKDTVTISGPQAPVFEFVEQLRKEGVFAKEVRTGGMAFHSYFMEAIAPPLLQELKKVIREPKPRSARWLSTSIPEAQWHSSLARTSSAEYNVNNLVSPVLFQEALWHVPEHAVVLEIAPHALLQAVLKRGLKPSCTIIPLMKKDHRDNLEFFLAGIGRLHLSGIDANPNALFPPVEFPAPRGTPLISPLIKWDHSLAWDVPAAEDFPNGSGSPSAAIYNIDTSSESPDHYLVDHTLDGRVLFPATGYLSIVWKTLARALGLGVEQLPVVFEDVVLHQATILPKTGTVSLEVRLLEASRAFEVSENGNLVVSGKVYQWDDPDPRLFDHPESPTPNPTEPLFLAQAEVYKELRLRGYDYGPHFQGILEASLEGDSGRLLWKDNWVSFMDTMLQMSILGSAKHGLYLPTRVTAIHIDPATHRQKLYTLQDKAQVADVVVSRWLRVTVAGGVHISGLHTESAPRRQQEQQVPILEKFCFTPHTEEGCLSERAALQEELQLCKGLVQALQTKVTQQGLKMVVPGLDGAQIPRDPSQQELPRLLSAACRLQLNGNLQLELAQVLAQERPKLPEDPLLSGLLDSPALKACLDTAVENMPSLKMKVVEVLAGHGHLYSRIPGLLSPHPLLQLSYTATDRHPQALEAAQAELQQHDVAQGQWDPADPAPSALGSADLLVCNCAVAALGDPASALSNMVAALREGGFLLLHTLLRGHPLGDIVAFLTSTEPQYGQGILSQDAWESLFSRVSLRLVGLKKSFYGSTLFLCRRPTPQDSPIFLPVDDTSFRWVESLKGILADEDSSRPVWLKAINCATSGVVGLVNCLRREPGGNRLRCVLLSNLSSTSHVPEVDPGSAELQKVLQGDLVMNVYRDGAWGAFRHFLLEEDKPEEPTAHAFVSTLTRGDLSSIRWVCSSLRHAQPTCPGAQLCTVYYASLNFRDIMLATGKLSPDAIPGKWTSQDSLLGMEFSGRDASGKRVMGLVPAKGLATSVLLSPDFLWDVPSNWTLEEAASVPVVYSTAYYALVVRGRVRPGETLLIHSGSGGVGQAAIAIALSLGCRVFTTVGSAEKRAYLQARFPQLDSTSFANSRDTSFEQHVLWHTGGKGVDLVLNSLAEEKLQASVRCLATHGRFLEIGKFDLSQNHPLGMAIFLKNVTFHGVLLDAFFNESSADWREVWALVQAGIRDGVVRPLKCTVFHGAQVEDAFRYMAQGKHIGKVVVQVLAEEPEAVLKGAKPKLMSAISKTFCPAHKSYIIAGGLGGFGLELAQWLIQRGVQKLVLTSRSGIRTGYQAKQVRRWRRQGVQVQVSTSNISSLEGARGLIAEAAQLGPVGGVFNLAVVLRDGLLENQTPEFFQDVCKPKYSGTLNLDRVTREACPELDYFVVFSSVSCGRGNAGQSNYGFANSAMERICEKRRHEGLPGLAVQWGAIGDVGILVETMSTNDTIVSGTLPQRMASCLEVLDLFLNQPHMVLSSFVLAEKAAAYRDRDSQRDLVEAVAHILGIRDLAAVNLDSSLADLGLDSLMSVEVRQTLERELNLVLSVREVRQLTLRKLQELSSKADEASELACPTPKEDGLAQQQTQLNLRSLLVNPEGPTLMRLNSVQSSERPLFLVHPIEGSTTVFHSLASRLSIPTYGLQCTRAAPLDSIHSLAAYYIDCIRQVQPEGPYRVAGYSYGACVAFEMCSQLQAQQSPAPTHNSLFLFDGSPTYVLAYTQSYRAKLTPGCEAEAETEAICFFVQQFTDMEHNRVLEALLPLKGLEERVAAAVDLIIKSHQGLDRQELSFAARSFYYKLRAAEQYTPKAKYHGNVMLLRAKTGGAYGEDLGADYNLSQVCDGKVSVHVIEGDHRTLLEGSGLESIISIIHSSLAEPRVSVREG

With `CC(C)NC(=O)N1CC(=O)N(c2cc(Cl)cc(Cl)c2)C1=O`, the AC50 in test [1] was 16.9 µM (active); in [2], 16.2 µM (active); in test [4], 23.8 µM (active); in [5], 17 µM (active); in test [6], 5.2 µM (active); in test [7], 20.2 µM (active). The AC50 in [10] was 7.56 µM (active). The outcome in test [3], in test [8] and in test [9] was inactive.
Regarding `CCCCC(C#N)(Cn1cncn1)c1ccc(Cl)cc1` (configuration not stated), the result in test [11], in test [1], in [3], in test [4], in [15] and in test [5] was inactive. The result in [7], in test [8], in test [9] and in test [10] was inactive. Further, the AC50 is 832 nM (active) in test [12]; 36.5 µM (active) in [13]; 22.1 µM (active) in test [2]; 50 µM (active) in test [14]; 27.1 µM (active) in test [6].
Consider `CC(C)Nc1nc(Cl)nc(NC(C)C)n1`, for which the result in test [16], in test [1], in [2], in test [3], in [14] and in test [4] was inactive. Moreover, the compound was classed as inactive in test [5], in [7], in [8], in [9] and in [10]. For the same compound, the figures for the AC50 in test [17] and in [6] were 23.1 µM (active) and 41.2 µM (active), respectively.
As to `CN/C(=N\[N+](=O)[O-])NCc1cnc(Cl)s1`, the compound was called inactive in test [16], in test [17], in test [1], in test [18], in [3] and in test [14]. For the same compound, the compound was classed as inactive in test [4], in [5], in [6], in test [7], in test [8] and in test [9]. In addition, in [10], the compound was classed as inactive. Moreover, the AC50 in test [2] is 50 µM (active).
